FLuc counter = inhibits or activates purified firefly luciferase, miR-21 counter-screen. P08659. purified FLuc, Km substrates, luminescence inhibition. Potency, µM (titrated, usually from 57.5 µM), actives largely listed as inhibitors. 6.9% of 360,000 active; also: nearly all actives have a fitted effect of over 55% in size
Target sequence (P08659 whole entry, looked up): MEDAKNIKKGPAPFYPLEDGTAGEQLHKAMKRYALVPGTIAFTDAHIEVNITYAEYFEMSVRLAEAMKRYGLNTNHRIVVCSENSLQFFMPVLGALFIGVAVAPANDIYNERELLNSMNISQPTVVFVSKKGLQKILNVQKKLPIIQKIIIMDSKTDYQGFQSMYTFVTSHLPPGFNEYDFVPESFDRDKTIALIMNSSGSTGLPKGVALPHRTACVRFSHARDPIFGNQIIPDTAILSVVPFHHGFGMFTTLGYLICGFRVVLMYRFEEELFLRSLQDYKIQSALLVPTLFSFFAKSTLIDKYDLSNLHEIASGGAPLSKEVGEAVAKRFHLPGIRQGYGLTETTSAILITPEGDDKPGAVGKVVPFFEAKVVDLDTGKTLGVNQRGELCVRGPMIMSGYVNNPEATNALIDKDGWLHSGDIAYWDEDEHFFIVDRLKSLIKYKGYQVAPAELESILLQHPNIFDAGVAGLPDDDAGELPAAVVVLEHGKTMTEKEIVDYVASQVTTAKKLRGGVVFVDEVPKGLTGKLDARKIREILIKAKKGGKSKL
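Biochemical qHTS of compounds, final roughly 60 µM downward over six points, against 10 nM purified firefly luciferase using Km concentrations of substrates (10 uM D-luciferin, 10 uM ATP) in Tris acetate pH 7.5 buffer; luminescence output.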
SMN2 splice up = enhancers of SMN2 splice variant expression; 2.8% of 210,000 active; Potency, µM (doses to about 46.1 µM), hits mostly activators; AID 1458; HEK293 SMN2-luciferase splicing reporter, luminescence, 30-36 h; also: nearly all actives have a fitted effect of over 55% in size
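HEK293 cells carry an SMN2 […]–luciferase reporter in which exon 7 inclusion puts luciferase in frame. Cells were plated 10-12 h before compound addition, then incubated 30-36 h at 37C. ONE-Glo luminescence was read; sodium butyrate at 4.5 mM final served as control.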
NPC1 prom act = activators of NPC1 promoter. Potency, µM (highest dose often 9.22 µM), actives largely listed as activators. Huh7 NPC1 promoter luciferase reporter, 24 h. 2.4% of 320,000 active; also: nearly all actives have a fitted effect of over 60% in size
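Luminescence read-out of NPC1 promoter-driven luciferase in stably transfected Huh7 cells; compounds delivered in DMSO and left 24 h at 37C, 5% CO2, qHTS titration format.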
ELG1 DNA repair = ELG1-dependent DNA repair inhibition | Potency, µM (top dose mostly 46.1 µM), actives largely listed as inhibitors | HEK293T ELG1-luciferase reporter, luminescence, 16 h; DNA damage induced by 5-fluorouridine | 2.3% of 330,000 active; also: nearly all actives have a fitted effect of over 55% in size
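Cells (2,000 per well) received 5-fluorouridine plus test compound or DMSO and were incubated 16 hr at 37 °C, 5% CO2. Luciferase activity was read by luminescence 30 min after ONE-Glo addition; signal suppression marked inhibition of damage-induced ELG1 function.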
Rab9 prom act = activates the Rab9 promoter; Huh7 Rab9 promoter-luciferase reporter, luminescence, 24 h; Potency, µM (titrated, usually from 9.22 µM), hits mostly activators; 2.8% of 320,000 active; AID 485297; also: nearly all actives have a fitted effect of over 60% in size
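Quantitative HTS format; Huh7 Rab9-luciferase reporter cells (1500/well) receive compound 2 h post-plating, incubate 24 h at 37 °C, then get luciferase reagent for 10 min before luminescence reading.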
ELG1 genotoxic = inducers of genotoxicity in HEK293T ELG1-luciferase cells; HEK293T ELG1-luciferase reporter, luminescence, 16 h; Potency, µM (series often up to 46 µM), hits mostly activators; 1.3% of 330,000 active; AID 504466; also: nearly all actives have a fitted effect of over 60% in size
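After overnight (16 hr) compound treatment at 37 °C, ELG1-luciferase HEK293T cells were lysed with ONE-Glo; luminescence quantified 30 min later at room temperature.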
Of the large screens only hits and unclear results are named; the others gave an inactive call. Hits are enriched below; roughly 9.2% of the tested compounds scored in any of these assays. Calls follow the shape of the dose curve; as a rule, active = well fitted curve in the direction sought with a large enough effect; inconclusive = small, poorly fitted or top-dose-only effect, or another doubt; inactive = no such curve, though single readings can be large; an effect the other way counts as inactive or inconclusive.

Cc1cn2c(=O)c(S(=O)(=O)Nc3ccc(F)cc3F)c(C)nc2s1	none (no result: SMN2 splice up, NPC1 prom act, ELG1 DNA repair, Rab9 prom act, ELG1 genotoxic)
COC(=O)c1c(NC(=O)C2CCCCC2)sc2c1CC(C)(C)NC2(C)C	none (no result: SMN2 splice up)
Cc1cc(C)c2nc(NC(=O)c3ccco3)sc2c1	FLuc counter 0.54µM, NPC1 prom act 2.8µM, ELG1 DNA repair inconclusive, Rab9 prom act 0.56µM, ELG1 genotoxic 0.65µM (no result: SMN2 splice up)
O=Cc1ccc(O)c2ncccc12	ELG1 DNA repair 2.3µM (no result: SMN2 splice up)
OC(COc1ccc(OCC(O)CN2CCCCCC2)cc1)CN1CCCCCC1 (stereo unspecified)	none
CCc1ccc(-n2c(C)nnc2SCc2nc(-c3ccc(OC)cc3)no2)cc1	none (no result: NPC1 prom act, ELG1 DNA repair, Rab9 prom act, ELG1 genotoxic)
OC(COCC1COc2ccccc2O1)CN1CCN(c2ccccc2F)CC1 (stereo unspecified)	none
COc1ccc2nc(Nc3nc4cc5c(cc4s3)OCO5)sc2c1	SMN2 splice up inconclusive, ELG1 DNA repair inconclusive
Cc1nc2cc(-c3ccccc3)[nH]n2c(=O)c1C	FLuc counter 13µM, ELG1 DNA repair inconclusive, Rab9 prom act inconclusive, ELG1 genotoxic 21µM (no result: SMN2 splice up)
CCOC(=O)C1CCN(CC(=O)Nc2c(C(=O)OC)[nH]c3ccc(Cl)cc23)CC1	ELG1 DNA repair 21µM
CCN[C@@H]1CN(CCCOC)S(=O)(=O)c2sc(S(N)(=O)=O)cc21	none (no result: FLuc counter, NPC1 prom act, ELG1 DNA repair, Rab9 prom act, ELG1 genotoxic)
O=C(CSCC(=O)N1CCCCC1)Nc1nc(-c2ccc(Cl)s2)cs1	FLuc counter inconclusive, ELG1 DNA repair inconclusive, Rab9 prom act inconclusive
COc1ccc(N2Nc3n[nH]c(N)c3N2)cc1	FLuc counter 27µM, SMN2 splice up inconclusive, ELG1 DNA repair inconclusive, Rab9 prom act inconclusive
Cc1ccc2nc(C)cc(Nc3ccc([N+](=O)[O-])cc3)c2c1	ELG1 DNA repair inconclusive, ELG1 genotoxic 5.8µM
CN1c2ccsc2C(O)=C(C(=S)Nc2ccc(F)c(Cl)c2)S1(=O)=O	FLuc counter inconclusive
Cc1ccc(C(=O)NCCOc2cccc3cccnc23)cc1Cl	FLuc counter inconclusive
COc1ccc(/C(N)=N/OC(=O)c2ccc(C)c([N+](=O)[O-])c2)cc1OC	FLuc counter inconclusive, ELG1 DNA repair inconclusive, ELG1 genotoxic inconclusive
CCC(=O)Nc1ccc2c(c1)ncn2C	none
O=C1c2ccccc2C(=O)C1c1ccc2ccccc2n1	FLuc counter 0.17µM, SMN2 splice up 1µM, NPC1 prom act inconclusive, ELG1 DNA repair inconclusive, Rab9 prom act 1µM, ELG1 genotoxic 0.13µM
Cc1ccc(OCC(=O)N/N=C\c2ccc(-c3cccc(C(=O)O)c3)o2)c(C)c1	FLuc counter 6.7µM, ELG1 DNA repair inconclusive
CCn1c(C(=O)NCc2ccccc2Br)cc2oc3ccccc3c21	SMN2 splice up 4.5µM (no result: NPC1 prom act, ELG1 DNA repair, Rab9 prom act, ELG1 genotoxic)
COc1ccc(/C=C/C(=O)Nc2cccc(C(C)=O)c2)cc1	FLuc counter 0.95µM, SMN2 splice up 11µM, NPC1 prom act inconclusive, ELG1 DNA repair inconclusive, Rab9 prom act inconclusive
Cc1ccc2nc(-c3ccc(NC(=O)COC(=O)c4ccco4)cc3)sc2c1	FLuc counter 10.7µM, SMN2 splice up 2.24µM, NPC1 prom act 0.447µM, ELG1 DNA repair inconclusive, Rab9 prom act 0.316µM, ELG1 genotoxic 2.91µM
O=C(Nc1ccc2ccccc2c1)c1cccnc1	FLuc counter 9.5µM, SMN2 splice up inconclusive, NPC1 prom act 4µM, ELG1 DNA repair inconclusive, Rab9 prom act 1.4µM, ELG1 genotoxic inconclusive
COc1ccc(C2C(C(=O)Nc3cccnc3)=C(C)Nc3nc(SCc4ccccc4)nn32)cc1 (stereo unspecified)	none (no result: NPC1 prom act, ELG1 DNA repair, Rab9 prom act, ELG1 genotoxic)
Nc1nonc1C(=O)N/N=C/c1ccc(-c2cccc(C(=O)O)c2)o1	FLuc counter 17µM, ELG1 DNA repair inconclusive
COc1ccc(NC(=O)c2c(C)nn(-c3ccccc3)c2Cl)cc1	FLuc counter inconclusive, ELG1 DNA repair inconclusive (no result: SMN2 splice up)
Cc1ccc(NC(=O)COC(=O)C2CC3CCCC(C2)C3=O)c([N+](=O)[O-])c1 (stereo unspecified)	none (no result: SMN2 splice up)
COc1ccc2c(c1)[C@H]1[C@H](CO2)[C@H](c2ccccc2)[C@]2(C)C(=O)N(Cc3ccc(C)cc3)CC(=O)N12	ELG1 DNA repair 18µM (no result: FLuc counter, SMN2 splice up, NPC1 prom act, Rab9 prom act)
O=C(NCCC1=CCCCC1)c1ccc2c(c1)N(Cc1ccc(F)cc1)C(=O)c1ccccc1S2(=O)=O	none (no result: NPC1 prom act, ELG1 DNA repair, Rab9 prom act, ELG1 genotoxic)
O=C(Nc1ccc2c(c1)CCC2)Nc1ccc2c(c1)OCO2	FLuc counter inconclusive, SMN2 splice up 13µM, NPC1 prom act 3.5µM, ELG1 DNA repair inconclusive, Rab9 prom act 2.2µM, ELG1 genotoxic inconclusive

Screens deposited in PubChem by National Center for Advancing Translational Sciences (NCATS).
